Assay [1] addresses Lysosomal acid glucosylceramidase (Homo sapiens) (UniProt P04062). Kind of assay: Glucocerebrosidase-p2 (AID 348; in the data active = potency below about 10 µM; also: potency is read from the fitted curve at half-maximal effect). Conditions: purified GBA, blue fluorogenic substrate, 40 min. Summed up:
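Compounds titrated from 0.6 nM upwards against 0.2 nM enzyme in pH 5.9 citric acid/KH2PO4, taurocholate, tween-20; blue fluorogenic substrate 80 uM, 40 min room temperature, stopped and read Ex 365/Em 440 for AC50.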

A short description of assay [2]: AP1 Signaling Pathway (AID 357; active = well fitted curve in either direction with a large enough effect, not every such curve was filed as active;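 also: ME-180 reporter cells stimulated with EGF at its EC50 level; % is scaled to controls: 0 for no effect and ±100 for the full control effect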). The conditions noted are these: ME-180 AP-1-bla reporter, EGF-induced, beta-lactamase ratio, 5 h; at 7.69 µM (top of the series) unless noted. Summed up: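 Beta-lactamase reporter under AP-1 response element, ME-180 background. Stimulus: EC50 EGF. Compound exposure 5 h, 37 °C. Detection: CCF4, 2.5 h RT, 460/530 nm. Values: AC50 from titration.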

In assay [3] the target is Cytochrome P450 1A2 (Homo sapiens) (UniProt P05177). The assay can be described thus: p450-cyp1a2 (AID 410; calls by dose curve; also: potency is read from the fitted curve at half-maximal effect). Conditions: recombinant CYP1A2, luciferin-ME demethylation, luminescence; series mostly up to 57 µM. Summed up:
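Inhibition was calculated relative to 57 uM furafylline (full inhibition). The reaction used human CYP1A2 at 20nM with Luciferin-ME at its Km, 100uM, driven by an NADPH-regenerating system for 60 min at room temperature.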

The nature of assay [4]: NFAT Signaling Pathway (AID 444; active = well fitted curve in either direction with a large enough effect, not every such curve was filed as active;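 also: carbachol stimulus at about its EC50 of 1 µM final; % is scaled to controls: 0 for no effect and ±100 for the full control effect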). The conditions noted are these: Jurkat NFAT-bla M1, carbachol, beta-lactamase ratio, 5 h; at 7.69 µM (top of the series) unless noted. Summed up:
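Jurkat cells carrying an NFAT-driven β-lactamase reporter and co-transfected muscarinic M1 receptor were treated with compound plus carbachol (1 uM final, an EC50 level) for 5 h at 37 °C. CCF4 loading followed for 1 h at RT; 460/530 nm ratio gave %activity.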

A short description of assay [5]: Stat Signaling Pathway (AID 446; active = well fitted curve in either direction with a large enough effect, not every such curve was filed as active;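 also: ME-180 cervical cancer cells given 40 pM IL-6 alongside compound; SIE-controlled beta-lactamase reporter measured as 460/530 nm FRET emission ratio; % is scaled to controls: 0 for no effect and ±100 for the full control effect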). Conditions: ME-180 SIE beta-lactamase reporter, IL-6 stimulated, 5 h; at 7.69 µM (top of the series) unless noted. Summed up: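 ME-180 SIE-bla cells; overnight plating; cpd + IL-6 40 pM, 5 h, 37 C; LiveBLAzer 2.5 h RT; 460/530 nm emission ratio. Normalized to 300 pM IL-6 and 125 nM JAK inhibitor controls.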
Assay [6] has as its target Glucocorticoid receptor (Homo sapiens) (UniProt P04150). Kind of assay: GR-GFP Redistribution (AID 450;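 active = compounds whose dose series gives a full or clear partial fitted curve of increased nuclear translocation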; also: potency is read from the fitted curve at half-maximal effect). The conditions noted are these: U2OS GR-GFP nuclear translocation, laser cytometry, 2 h.
Assay [7] shares this target. The assay can be described thus: GR-EFC Redistribution (AID 451; calls by dose curve; also: potency is read from the fitted curve at half-maximal effect). The conditions noted are these: CHO-K1 GR-EFC translocation, beta-gal luminescence, 2 h. Summed up: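 CHO-K1 cells stably expressing nuclear-localized β-gal enzyme acceptor and GR fused C-terminally to the enzyme donor fragment; ligand-driven nuclear translocation restores β-gal by complementation. Compounds titrated up to 46 uM final, 2 h at 37 °C; luminescence read.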

Assay [8] has as its target Mitogen-activated protein kinase 10 (Mus musculus) (UniProt Q61831). Kind of assay: JNK3 AlphaScreen Assay (AID 530; active = well fitted curve in either direction with a large enough effect, not every such curve was filed as active;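 also: kinase came from lysate of stimulated human HepG2 cells; signal reports phosphorylation of biotinylated GST-cJun 1-79 at Ser73 with 10 µM ATP; % is scaled to controls: 0 for no effect and ±100 for the full control effect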). The conditions noted are these: JNK3 lysate, c-Jun phosphorylation; series mostly up to 57.1 µM. Summed up:
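JNK3 came from HepG2 lysates pre-activated with IL-1beta and TNF-alpha and phosphorylated biotinylated GST-cJun (1-79) at 10 uM ATP, pH 7.6, room temperature. Compounds were titrated. AlphaScreen signal used anti-phospho-cJun (Ser73) antibody.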

The target in assay [9] is 3',5'-cyclic-AMP phosphodiesterase 4B (Homo sapiens) (UniProt Q07343). Kind of assay: qHTS Assay for Inhibitors of PDE-IV (AID 607; active = well fitted activation curve with a large enough effect in the main read-out, with a control signal flat, not every such curve was filed as active; also: % of control where 0% means no effect). The conditions noted are these: HEK293 ACTOne CNG channel cells, membrane potential fluorescence; series mostly up to 22.9 µM. Summed up: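 ACTOne HEK293 cells carry a modified cAMP-gated CNG channel and express endogenous PDE4; plated 1000 cells/well, compounds up to 22.9 uM final. Membrane-potential dye fluorescence (ex 535/em 590) was read; parental cells received 10 uM forskolin + 100 uM RO 20-1724.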

The nature of assay [10]: qHTS Assay for Lipid Storage Modulators (AID 1519; calls by dose curve). Conditions: Drosophila S3 cells, BODIPY lipid droplet/cell ratio, laser cytometry, cells loaded with oleic acid; for activity change, negative = inhibition: at 57.5 µM (top of the series). Summed up: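 Cells seeded at 5,000 per well were treated with compounds over a concentration series and loaded with oleic acid (400 uM, as added). Lipid droplet fluorescence (488 nm excitation, 500-530 nm channel) was read by laser-scanning cytometry and normalized to 20 uM Triacsin C.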

For assay [11], the target named is Dual specificity protein kinase CLK4 (Homo sapiens) (UniProt Q9HAZ1). Kind of assay: qHTS Assay for Inhibitors of CDC-like Kinase 4 (Kinase-Glo Assay) (AID 1770). Also: % is scaled to controls: 0 for no effect and ±100 for the full control effect; nearly all actives have a fitted effect of over 65% in size. The conditions noted are these: recombinant Clk4, Kinase-Glo ATP depletion luminescence; series mostly up to 66.7 µM. Summed up:
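Luminescent ATP-depletion read-out (Kinase-Glo) after 4.5 h room-temperature reaction of Clk4 (25 nM final) with RS peptide (100 uM) and ATP (1 uM), pH 7.5 Tris buffer with MgCl2 and DTT.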

For assay [12] the target is unchanged. The assay can be described thus: qHTS Assay for Inhibitors of CDC-like Kinase 4 (ADP-Glo Assay) (AID 1771). Also: % is scaled to controls: 0 for no effect and ±100 for the full control effect; nearly all actives have a fitted effect of over 70% in size. The conditions noted are these: recombinant CLK4, ADP-Glo luminescence; series mostly up to 80 µM. Summed up: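 Kinase reaction: Clk4 at 25 nM, RS repeat peptide substrate at 100 uM, ATP at 1 uM, 1 hr, room temperature. Product ADP detected as luciferase signal via ADP-Glo.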

For assay [13] the target is unchanged. Kind of assay: qHTS Assay for Inhibitors of CDC-like Kinase 4 (ADP-FP Assay) (AID 1795). Also: % is scaled to controls: 0 for no effect and ±100 for the full control effect; nearly all actives have a fitted effect of over 60% in size. Conditions: Transcreener ADP fluorescence polarization; series mostly up to 50 µM. Summed up: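 Kinase activity was measured as ADP production using Transcreener orange tracer (4 nM) and ADP antibody (1 ug/mL) fluorescence polarization, with ADP calculated from a calibration curve. The 1 h reaction contained 6.25 nM Clk4, 1 uM ATP and 100 uM RS peptide at pH 7.5 with Mg2+.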

Assay [14] deals with Ubiquitin carboxyl-terminal hydrolase 1 (Homo sapiens) (UniProt O94782). Kind of assay: Inhibitors of USP1/UAF1: Pilot qHTS (AID 504865). Also: nearly all actives have a fitted effect of over 35% in size. Also: potency is read from the fitted curve at half-maximal effect. Conditions: purified USP1/UAF1, Ub-rhodamine cleavage fluorescence; series mostly up to 54.9 µM. Summed up: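 Deubiquitinase activity followed as kinetic rhodamine fluorescence release from 150 nM Ub-Rho. 1 nM USP1/UAF1 with compound, after 15 min room-temperature preincubation, in HEPES pH 7.8 buffer containing TCEP, EDTA, BSA and Tween-20.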

Assay [15] can be described thus: Primary qHTS for small molecule stabilizers of the endoplasmic reticulum resident proteome: Secreted ER Calcium Modulated Protein (SERCaMP) assay (AID 1508630). Also: % is scaled to controls: 0 for no effect and ±100 for the full control effect. The conditions noted are these: SH-SY5Y GLuc-SERCaMP (Gaussia luciferase released on ER calcium loss) secretion, thapsigargin, luminescence; series mostly up to 38.4 µM. Summed up: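 GLuc-SERCaMP-expressing SH-SY5Y cells, pretreated 16 h with compound, are challenged with thapsigargin to empty ER calcium stores; after 4 h, coelenterazine is added directly to the medium and luminescence is imaged.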

The target in assay [16] is Cytochrome P450 3A4 (Homo sapiens) (UniProt P08684). Kind of assay: qHTS Assay for Activators of Cytochrome P450 3A4 (AID 885). Also: nearly all actives have a fitted effect of over 65% in size. Conditions: recombinant CYP3A4, Luciferin-PPXE luminescence, 60 min; series mostly up to 57.1 µM. Summed up:
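20nM CYP3A4 + 25uM Luciferin-PPXE (=KM), 200mM KPO4; cpd 10 min RT; NADPH regen, 60 min RT; stop w/ detection buffer, 20 min; luminescence. Normalized to 57 uM ketoconazole.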

The target of assay [17] is Rap guanine nucleotide exchange factor 3 (Homo sapiens) (UniProt O95398). The assay can be described thus: Confirmatory qHTS for agonist of cAMP-regulated guanine nucleotide exchange factor 3 (EPAC1) (AID 1645881).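 Also: EPAC1 catalysed release of BODIPY-GDP from Rap1B seen as fluorescence loss; nearly all actives have a fitted effect of over 75% in size.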 The conditions noted are these: EPAC1 Rap1B BODIPY-GDP exchange fluorescence, 100% = cAMP control response; series mostly up to 154 µM.
Assay [18] deals with Rap guanine nucleotide exchange factor 4 (Homo sapiens) (UniProt Q8WZA2). Kind of assay: Confirmatory qHTS for antagonist of cAMP-regulated guanine nucleotide exchange factor 4 (EPAC2) (AID 1645885). Also: potency is read from the fitted curve at half-maximal effect; nearly all actives have a fitted effect of over 25% in size. Conditions: EPAC2 Rap1B-BODIPY-GDP exchange fluorescence, biochemical; series mostly up to 114 µM.
The mark [19] stands for this setting: measured here: cell count channel max response.
The mark [20] stands for this setting: measured here: lipid channel max response.

Molecules are shown by their SMILES. Records with an inconclusive call do not appear. Active and inactive are the calls of the source. Unless noted, calls follow the shape of the dose curve; as a rule, active = well fitted curve in the direction sought with a large enough effect; inconclusive = small, poorly fitted or top-dose-only effect, or another doubt; inactive = no such curve, though single readings can be large; an effect the other way counts as inactive or inconclusive.

Cytochrome P450 1A2 (Homo sapiens), sequence (P05177 whole entry, looked up): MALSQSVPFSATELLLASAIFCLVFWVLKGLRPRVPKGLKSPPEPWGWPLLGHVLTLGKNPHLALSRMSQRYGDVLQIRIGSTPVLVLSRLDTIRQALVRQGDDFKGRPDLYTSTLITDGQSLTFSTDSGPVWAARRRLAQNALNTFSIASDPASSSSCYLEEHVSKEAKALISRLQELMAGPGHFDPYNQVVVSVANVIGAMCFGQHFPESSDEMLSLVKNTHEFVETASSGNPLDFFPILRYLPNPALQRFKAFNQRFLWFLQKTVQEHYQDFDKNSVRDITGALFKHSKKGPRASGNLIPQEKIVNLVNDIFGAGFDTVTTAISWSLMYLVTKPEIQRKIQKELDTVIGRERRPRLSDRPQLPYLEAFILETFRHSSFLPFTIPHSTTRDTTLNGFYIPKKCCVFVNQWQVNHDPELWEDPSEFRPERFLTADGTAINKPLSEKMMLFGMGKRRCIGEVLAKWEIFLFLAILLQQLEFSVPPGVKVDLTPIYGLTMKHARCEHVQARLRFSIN
Lysosomal acid glucosylceramidase (Homo sapiens), sequence (P04062 whole entry, looked up): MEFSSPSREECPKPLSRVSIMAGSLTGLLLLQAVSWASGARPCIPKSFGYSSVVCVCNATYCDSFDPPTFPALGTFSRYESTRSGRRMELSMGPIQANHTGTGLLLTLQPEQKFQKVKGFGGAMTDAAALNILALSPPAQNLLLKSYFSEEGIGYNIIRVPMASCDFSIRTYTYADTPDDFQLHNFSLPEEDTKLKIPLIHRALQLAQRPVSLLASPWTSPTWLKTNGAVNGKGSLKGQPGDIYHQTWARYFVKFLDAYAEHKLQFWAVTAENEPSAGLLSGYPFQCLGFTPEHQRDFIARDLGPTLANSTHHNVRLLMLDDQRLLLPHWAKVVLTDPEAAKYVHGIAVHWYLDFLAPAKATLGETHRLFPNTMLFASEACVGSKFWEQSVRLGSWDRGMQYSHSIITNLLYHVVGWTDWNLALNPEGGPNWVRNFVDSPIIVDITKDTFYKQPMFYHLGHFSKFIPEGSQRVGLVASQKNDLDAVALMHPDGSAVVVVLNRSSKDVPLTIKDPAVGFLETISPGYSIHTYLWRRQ
3',5'-cyclic-AMP phosphodiesterase 4B (Homo sapiens), sequence (Q07343 whole entry, looked up): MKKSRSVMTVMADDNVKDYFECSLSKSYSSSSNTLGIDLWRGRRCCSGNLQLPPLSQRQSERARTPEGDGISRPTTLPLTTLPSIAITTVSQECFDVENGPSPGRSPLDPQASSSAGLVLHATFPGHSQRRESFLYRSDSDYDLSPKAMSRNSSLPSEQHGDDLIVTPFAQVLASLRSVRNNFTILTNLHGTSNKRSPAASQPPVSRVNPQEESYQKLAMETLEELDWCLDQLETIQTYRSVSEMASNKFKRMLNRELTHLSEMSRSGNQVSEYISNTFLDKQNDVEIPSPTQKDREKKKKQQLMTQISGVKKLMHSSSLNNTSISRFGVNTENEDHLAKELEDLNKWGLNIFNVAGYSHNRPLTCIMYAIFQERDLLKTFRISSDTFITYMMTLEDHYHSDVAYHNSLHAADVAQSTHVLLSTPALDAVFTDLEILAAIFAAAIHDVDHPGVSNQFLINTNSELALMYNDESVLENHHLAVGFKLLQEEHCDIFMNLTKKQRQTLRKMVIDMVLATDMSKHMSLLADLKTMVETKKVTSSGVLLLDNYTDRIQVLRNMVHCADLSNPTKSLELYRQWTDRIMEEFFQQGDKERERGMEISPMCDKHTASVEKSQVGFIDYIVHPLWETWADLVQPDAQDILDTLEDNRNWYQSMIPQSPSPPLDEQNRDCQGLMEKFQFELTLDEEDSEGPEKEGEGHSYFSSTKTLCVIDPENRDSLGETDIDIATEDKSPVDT
Dual specificity protein kinase CLK4 (Homo sapiens), sequence (Q9HAZ1 whole entry, looked up): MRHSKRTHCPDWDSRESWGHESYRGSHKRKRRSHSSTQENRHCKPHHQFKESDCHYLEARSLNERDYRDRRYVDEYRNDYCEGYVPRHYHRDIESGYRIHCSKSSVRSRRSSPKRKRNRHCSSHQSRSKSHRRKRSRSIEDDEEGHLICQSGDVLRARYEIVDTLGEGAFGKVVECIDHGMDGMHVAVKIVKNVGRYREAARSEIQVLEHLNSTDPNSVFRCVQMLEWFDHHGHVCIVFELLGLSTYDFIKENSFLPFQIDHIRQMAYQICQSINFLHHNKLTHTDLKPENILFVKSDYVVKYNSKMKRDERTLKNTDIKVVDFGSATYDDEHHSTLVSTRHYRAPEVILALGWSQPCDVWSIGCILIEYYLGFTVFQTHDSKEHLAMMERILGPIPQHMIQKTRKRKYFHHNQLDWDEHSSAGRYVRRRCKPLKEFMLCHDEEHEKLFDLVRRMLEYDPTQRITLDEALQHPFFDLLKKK
Glucocorticoid receptor (Homo sapiens), sequence (P04150 whole entry, looked up, the tested form may be a part): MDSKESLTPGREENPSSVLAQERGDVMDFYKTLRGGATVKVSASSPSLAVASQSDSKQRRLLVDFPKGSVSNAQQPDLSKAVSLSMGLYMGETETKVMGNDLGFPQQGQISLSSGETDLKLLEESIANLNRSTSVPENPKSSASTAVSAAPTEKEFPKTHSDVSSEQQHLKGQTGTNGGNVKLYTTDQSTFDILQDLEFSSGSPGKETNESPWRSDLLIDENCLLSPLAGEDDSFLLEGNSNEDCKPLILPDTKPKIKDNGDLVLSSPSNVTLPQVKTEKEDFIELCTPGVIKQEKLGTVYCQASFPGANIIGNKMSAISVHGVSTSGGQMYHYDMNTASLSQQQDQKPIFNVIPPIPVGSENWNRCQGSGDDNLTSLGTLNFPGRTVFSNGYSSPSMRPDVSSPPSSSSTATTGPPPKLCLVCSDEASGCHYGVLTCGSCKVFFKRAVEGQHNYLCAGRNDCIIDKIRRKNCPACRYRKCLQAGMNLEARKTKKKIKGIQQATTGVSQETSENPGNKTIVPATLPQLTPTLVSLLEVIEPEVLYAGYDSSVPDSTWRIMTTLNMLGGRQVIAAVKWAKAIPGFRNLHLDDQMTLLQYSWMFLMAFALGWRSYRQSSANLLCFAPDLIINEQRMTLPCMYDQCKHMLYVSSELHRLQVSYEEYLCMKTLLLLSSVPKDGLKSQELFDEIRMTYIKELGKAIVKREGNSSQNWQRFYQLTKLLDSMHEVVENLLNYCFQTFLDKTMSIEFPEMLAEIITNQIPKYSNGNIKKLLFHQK
Ubiquitin carboxyl-terminal hydrolase 1 (Homo sapiens), sequence (O94782 whole entry, looked up): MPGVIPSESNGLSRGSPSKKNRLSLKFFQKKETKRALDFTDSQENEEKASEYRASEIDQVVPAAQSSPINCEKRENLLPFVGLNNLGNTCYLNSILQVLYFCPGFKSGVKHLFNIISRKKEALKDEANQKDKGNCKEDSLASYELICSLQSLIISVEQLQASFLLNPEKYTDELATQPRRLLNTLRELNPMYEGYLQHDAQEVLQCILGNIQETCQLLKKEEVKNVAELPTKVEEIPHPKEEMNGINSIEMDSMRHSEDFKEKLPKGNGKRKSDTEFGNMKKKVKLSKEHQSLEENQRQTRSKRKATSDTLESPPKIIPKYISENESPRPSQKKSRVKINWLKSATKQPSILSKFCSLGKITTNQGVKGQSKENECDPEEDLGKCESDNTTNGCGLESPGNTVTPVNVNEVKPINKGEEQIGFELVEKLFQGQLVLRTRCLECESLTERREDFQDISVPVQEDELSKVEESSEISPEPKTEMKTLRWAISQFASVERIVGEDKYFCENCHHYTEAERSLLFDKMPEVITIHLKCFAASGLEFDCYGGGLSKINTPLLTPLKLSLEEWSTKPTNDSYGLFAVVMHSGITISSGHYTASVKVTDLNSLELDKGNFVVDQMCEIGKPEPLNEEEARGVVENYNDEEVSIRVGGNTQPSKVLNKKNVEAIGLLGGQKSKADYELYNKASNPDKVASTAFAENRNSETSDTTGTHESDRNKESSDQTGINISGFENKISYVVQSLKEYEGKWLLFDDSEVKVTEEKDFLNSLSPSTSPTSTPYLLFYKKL
Rap guanine nucleotide exchange factor 3 (Homo sapiens), sequence (O95398 whole entry, looked up): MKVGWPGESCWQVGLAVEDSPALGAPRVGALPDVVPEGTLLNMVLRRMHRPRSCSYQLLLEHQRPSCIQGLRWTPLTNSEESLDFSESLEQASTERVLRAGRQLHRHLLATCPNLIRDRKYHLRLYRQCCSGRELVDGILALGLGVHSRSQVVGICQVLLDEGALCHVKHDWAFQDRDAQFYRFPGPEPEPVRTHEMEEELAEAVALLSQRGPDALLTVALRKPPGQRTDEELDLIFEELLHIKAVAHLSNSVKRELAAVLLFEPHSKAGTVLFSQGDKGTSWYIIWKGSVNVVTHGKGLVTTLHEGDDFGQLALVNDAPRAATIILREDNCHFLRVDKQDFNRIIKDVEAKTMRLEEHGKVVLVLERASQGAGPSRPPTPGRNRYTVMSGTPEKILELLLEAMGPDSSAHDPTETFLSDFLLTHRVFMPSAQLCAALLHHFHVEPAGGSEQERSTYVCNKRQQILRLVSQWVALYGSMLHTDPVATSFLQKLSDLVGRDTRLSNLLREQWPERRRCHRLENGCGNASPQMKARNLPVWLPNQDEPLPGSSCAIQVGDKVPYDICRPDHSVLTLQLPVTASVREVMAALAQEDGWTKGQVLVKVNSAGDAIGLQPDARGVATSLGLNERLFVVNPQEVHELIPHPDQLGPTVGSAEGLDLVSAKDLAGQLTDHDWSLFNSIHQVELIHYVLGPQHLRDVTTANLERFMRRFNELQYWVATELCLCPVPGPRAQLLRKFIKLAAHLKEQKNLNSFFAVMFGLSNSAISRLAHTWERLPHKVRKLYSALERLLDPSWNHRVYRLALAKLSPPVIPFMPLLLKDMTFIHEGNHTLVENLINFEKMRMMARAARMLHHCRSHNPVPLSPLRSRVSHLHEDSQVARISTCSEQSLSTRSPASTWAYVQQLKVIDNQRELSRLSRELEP

As for `N#CCCn1c(=O)c(-c2ccc(Cl)cc2)nc2cnc(Oc3ccccc3)nc21`, the Potency was > 11.4 µM (inactive) in [1], 0.501 µM (active) in assay [3], > 9.22 µM (inactive) in [6] and > 46 µM (inactive) in assay [7]. The activity change, negative = inhibition in assay [2] is -26.3% (inactive); in assay [4] it was -9.95% (inactive); in assay [10] it was 4.78% (inactive). Besides, the activity, negative = inhibition in [5] was -6.74% (inactive). Moreover, the outcome in [8] was inactive. The Potency result in assay [9], in [11], in [12], in assay [13], in assay [14] and in assay [15] was “inactive” throughout. The max response in assay [10] (setting [19]) is 19.6%; in assay [10] (setting [20]), 24.2%.
In the case of `CCNc1ncc2nc(-c3ccc(F)cc3)c(=O)n(CCOC)c2n1`, the Potency was > 11.4 µM (inactive) in assay [1], 2 µM (active) in [3], > 9.22 µM (inactive) in [6] and > 46 µM (inactive) in [7]. Moreover, the activity change, negative = inhibition was -5.66% (inactive) in [2], -3.34% (inactive) in [4] and 6.73% (inactive) in assay [10]. The activity, negative = inhibition in assay [5] is 10.5% (inactive). Moreover, the compound was called inactive in [8]. The Potency entry in [9], in [11], in assay [12], in [13], in assay [14] and in [15] was “inactive” in each case. Besides, the max response in [10] (setting [19]) came out at 22.2%; in assay [10] (setting [20]), 28.8%.
Regarding `O=c1c(-c2cc(F)cc(F)c2)nc2cnc(N3CCNCC3)nc2n1Cc1cccs1`, the Potency in [1] was > 11.4 µM (inactive); in [6], > 9.22 µM (inactive); in assay [7] it was > 46 µM (inactive); in assay [18], 55.5 µM (active). Besides, the activity change, negative = inhibition is 98% [activator] (active) in [2] and -29.8% (inactive) in [10]. Further, the call in assay [8] and in assay [17] was inactive. Moreover, the Potency result in assay [16] and in [15] was “inactive” each time. Also, the results for the max response in assay [10] (setting [19]) and in assay [10] (setting [20]) were -11.3% and -33.5%, respectively.
With `COc1ccccc1CNc1nc(-c2c(C)noc2C)nc2ccccc12`, the Potency in [1] was > 11.4 µM (inactive); in assay [3], 0.631 µM (active); in [6] it was > 46 µM (inactive); in assay [7] it was > 46 µM (inactive); in assay [14], 28.2 µM (active); in assay [18] it was 39.3 µM (active). Moreover, the figures for the activity change, negative = inhibition in [2] and in [10] were 2.62% (inactive) and 7.14% (inactive), respectively. In addition, in assay [5], the activity, negative = inhibition was -26.3% (inactive). For the same compound, the call in assay [8] and in assay [17] was inactive. In addition, the Potency entry in assay [16], in assay [11], in assay [12], in assay [13] and in [15] was “inactive” in each case. The max response in assay [10] (setting [19]) was 14%; in assay [10] (setting [20]) it was 19.1%.
With `N#Cc1cccc(-c2nc3cnc(N4CCOCC4)nc3n(C[C@H]3CCCO3)c2=O)c1`, the Potency in assay [1] was > 11.4 µM (inactive); in assay [3], 0.794 µM (active); in assay [6], > 9.22 µM (inactive); in [7] it was > 46 µM (inactive). The activity change, negative = inhibition in [2] was -1.16% (inactive); in [4], 1.23% (inactive); in assay [10], 4.04% (inactive). The activity, negative = inhibition in assay [5] is 6.63% (inactive). Moreover, the outcome in assay [8] was inactive. The Potency result in [9], in assay [11], in [12], in assay [13], in [14] and in [15] was “inactive” in each case. Also, the max response in [10] (setting [19]) came out at 10%; in [10] (setting [20]), 11.4%.
